Test in all cases: NCI-60 one-dose screen, 48 h (100 = growth as untreated, 0 = no growth, -100 = all killed)
Common to all, as to settings: 10 µM unless noted

The test system of test [1] is T-47D breast.
The test system of test [2] is BT-549 breast.
Test [3] has as its system MDA-MB-435 melanoma.
Test [4] concerns SW-620 colon.
Test [5] relates to MCF7 breast.
The subject of test [6] is HCT-116 colon.
Test [7] has as its system HCC-2998 colon.
Test [8] concerns KM12 colon.

Results on 16 compounds are retold here after PubChem BioAssay (NCI).

This is part of a sample that, as a whole, favours compounds with a hit. Of some 83,000 tested, about 20% had one in any assay.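 Plates (96-well) were seeded with cells, treated with compound at one concentration, and incubated for 48 hours before percent growth was determined.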 Values without a mark were called inactive. Active and inactive are the calls of the source. Rule for the calls: active = growth percent below 10; inactive = the rest.

For `Nc1nc(Cl)cc(NCCCCNc2cc(Cl)nc(N)n2)n1`, the growth in test [1] was 108%; in test [2] it was 99.9%; in test [3], 124%; in test [4], 112%; in test [5], 109%; in test [6], 102%. For the same compound, the growth in test [7] was 103%; in test [8], 113%.
In the case of `COc1ccc(Cl)cc1NC(=O)c1cc2c([nH]1)-c1nc(NC(=O)C(C)C)sc1CC2`, the growth is 82.7% in test [1]; 105% in test [2]; 114% in test [3]; 101% in test [4]; 82.6% in test [5]; 80% in test [6]. In addition, the growth was 101% in test [7] and 94.6% in test [8].
`CC(C(C(=O)N1CCCCC1)N1CCCCC1)N1CCCCC1` (stereo not drawn): the growth in test [1] is 107%; in test [2], 111%; in test [3], 109%; in test [4] it was 108%; in test [5], 104%; in test [6], 97%. The growth in test [7] is 107%; in test [8], 113%.
On to `Nc1ncnc2c1c(-c1ccc(Oc3ccccc3)cc1)nn2C[C@H]1SSC[C@@H]1O`, for which the growth was -20.3% (active) in test [1]; 78.1% in test [2]; -92.9% (active) in test [3]; 51.1% in test [4]; 14.5% in test [5]; 13% in test [6]. For the same compound, the growth is 72.1% in test [7] and 32.6% in test [8].
Consider `Nc1n[nH]c2cccc(C#Cc3cccc(NC(=O)c4cccc(C(F)(F)F)c4)c3)c12`, for which the growth in test [1] is 25.3%; in test [2], 46.2%; in test [3] it was 30.1%; in test [4], 46.1%; in test [5], 39.9%; in test [6] it was 9.05% (active). Moreover, the growth is 26.2% in test [7] and 38.5% in test [8].
In the case of `CN(C)CCNc1nc2ccccc2c2c(=O)c3ccccc3sc12`, the growth in test [1] was 49%; in test [2], 74.4%; in test [3], 8.44% (active); in test [4] it was -54% (active); in test [5], -46.9% (active); in test [6] it was -9.31% (active). In addition, the growth is -11.3% (active) in test [7] and 18.5% in test [8].
On to `CCc1c(C)c2cc3c(c(C)c2oc1=O)OCC(=O)N3`, for which the growth in test [1] is 58.6%; in test [2] it was 74.7%; in test [3], 74.5%; in test [4] it was 90.3%; in test [5] it was 82.1%; in test [6], 52.7%. For the same compound, the growth in test [7] was 90%; in test [8] it was 84.3%.
In the case of `Cc1ccc(-c2nc3c(N=Nc4ccc(S(N)(=O)=O)cc4)c(N)nn3c(N)c2C#N)cc1`, the growth in test [1] was 34.1%; in test [2], 56%; in test [3], 52.3%; in test [4], 16.5%; in test [5], 28.3%; in test [6] it was 13.7%. Also, the growth in test [7] was 52.4%; in test [8], 29.2%.
Turning to `Cc1nssc1=S`, the growth was 105% in test [1]; 110% in test [2]; 104% in test [3]; 103% in test [4]; 93.7% in test [5]; 96.9% in test [6]. In addition, the growth in test [7] and in test [8] was 108% each time.
For the compound `CC1(C)N=C(N)N=C(N)N1c1cccc(CCCCc2ccccc2)c1`, the growth in test [1] is 18.1%; in test [2], -35.1% (active); in test [3], -0.215% (active); in test [4], 25.3%; in test [5], 3.82% (active); in test [6], 2.07% (active). In addition, the growth in test [7] was -9.45% (active); in test [8], -42.8% (active).
For the compound `Cc1cc(NCCN(C(C)C)C(C)C)nc(/N=C(\N)Nc2ccc(Cl)c(C(F)(F)F)c2)n1`, the growth is -54.3% (active) in test [1]; -64.6% (active) in test [2]; -73.9% (active) in test [3]; -89.7% (active) in test [4]; -78.4% (active) in test [5]; -100% (active) in test [6]. The growth in test [7] was -96.7% (active); in test [8] it was -92.6% (active).
Regarding `Nc1nc(Cl)c2c(C(F)(F)F)cn(CC3CCNCC3)c2n1`, the growth in test [1] was 104%; in test [2], 103%; in test [3], 76.5%; in test [4], 22.4%; in test [5], 103%; in test [6] it was 48.3%. The figures for the growth in test [7] and in test [8] were 78.9% and 101%, respectively.
Turning to `FC(F)(F)c1cn(CC2CNC2)c2ncnc(Cl)c12`, the growth in test [1] is 102%; in test [2], 125%; in test [3], 109%; in test [4], 104%; in test [5] it was 103%; in test [6], 108%. In addition, the results for the growth in test [7] and in test [8] were 99.5% and 104%, respectively.
Regarding `C=C1C(=O)O[C@H]2[C@H]1CC/C(C(=O)Nc1ccc(OC)c(C(N)=O)c1O)=C\CC[C@@]1(C)O[C@@H]21`, the growth is 16.9% in test [1]; 30.4% in test [2]; 60.6% in test [3]; 23.8% in test [4]; 31.1% in test [5]; 23.8% in test [6]. In addition, the growth in test [7] is 102%; in test [8], 85%.
On to `COc1ccccc1S(=O)(=O)Nc1ccc2c3c(cc(-c4cnn(C)c4)nc13)C(=O)N2C`, for which the growth is 35.5% in test [1]; 62.6% in test [2]; 35.2% in test [3]; 63.2% in test [4]; 16.5% in test [5]; 28.2% in test [6]. Besides, the growth in test [7] is 48.2%; in test [8], 38.2%.
Turning to `Cc1cn(C2CC(N=[N+]=[N-])C(COP(=O)(O)OP(=O)(O)OP(=O)(O)O)O2)c(=O)[nH]c1=O` (stereo not drawn), the growth was 111% in test [1]; 115% in test [2]; 107% in test [3]; 109% in test [4]; 104% in test [5]; 94.1% in test [6]. The growth in test [7] is 97.6%; in test [8], 108%.
